According to PubChem BioAssay (NCI):
This is part of a sample that, as a whole, favours compounds with a hit. Of some 83,000 tested, about 20% had one in any assay.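 The endpoint reported here, percent growth, reads 100 for growth as untreated, 0 for no net growth and -100 for all cells dead.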 Activity calls are given as the source filed them. The calls were made as follows: active = growth percent below 10; inactive = the rest.

Experiments:
Experiment in all cases: NCI-60 one-dose screen, 48 h (100 = growth as untreated, 0 = no growth, -100 = all killed)
Details in all cases: 10 µM unless noted
DU-145 prostate = tested on: DU-145 prostate
K-562 leukemia = tested on: K-562 leukemia
MALME-3M melanoma = tested on: MALME-3M melanoma
MDA-MB-231 breast = tested on: MDA-MB-231 breast
RXF 393 renal = tested on: RXF 393 renal
SF-268 CNS = tested on: SF-268 CNS
SF-295 CNS = tested on: SF-295 CNS
SF-539 CNS = tested on: SF-539 CNS
UACC-257 melanoma = tested on: UACC-257 melanoma
M14 melanoma = tested on: M14 melanoma

Measured: growth

CC1(C)CC[C@]2(C(=O)N3CCOCC3)CC[C@]3(C)C(=CC[C@@H]4[C@@]5(C)C/C(=C/c6ccncc6)C(=O)C(C)(C)[C@@H]5CC[C@]43C)[C@@H]2C1
inactive: DU-145 prostate 21.7% | MDA-MB-231 breast 33.9% | SF-268 CNS 48.6% | SF-295 CNS 25.4% | UACC-257 melanoma 14.8%
active: K-562 leukemia 6.99% | MALME-3M melanoma -19.7% | RXF 393 renal -36.8% | SF-539 CNS -7.46% | M14 melanoma -8.66%

O=C(O)c1cn(C2CC2)c2cc(N3CCN(C(=O)N/N=C/c4ccccc4)CC3)c(F)cc2c1=O
inactive: DU-145 prostate 104% | K-562 leukemia 89.1% | MALME-3M melanoma 92.9% | MDA-MB-231 breast 120% | RXF 393 renal 104% | SF-268 CNS 96.8% | SF-295 CNS 106% | SF-539 CNS 110% | UACC-257 melanoma 89.3% | M14 melanoma 108%

CN1CCN(Cc2cc(NC(=O)c3cccc(C#Cc4cccc5[nH]nc(N)c45)c3)cc(C(F)(F)F)c2)CC1
active: K-562 leukemia -42.3% | MALME-3M melanoma -54.7% | MDA-MB-231 breast -31% | RXF 393 renal -9.77% | SF-539 CNS -55.6% | M14 melanoma -53.1%
inactive: DU-145 prostate 33.9% | SF-268 CNS 40.5% | SF-295 CNS 26.3% | UACC-257 melanoma 57.8%

COc1cccc(/C=C2\COc3ccc(O)cc3C2=O)c1
active: K-562 leukemia 5.52%
inactive: DU-145 prostate 89% | MALME-3M melanoma 91.1% | MDA-MB-231 breast 49.7% | RXF 393 renal 105% | SF-268 CNS 91.1% | SF-295 CNS 103% | SF-539 CNS 88.5% | UACC-257 melanoma 111% | M14 melanoma 83.4%

CNCc1cccc2c1OCCOCCN(C)C(=O)CN(C)S(=O)(=O)c1ccc(cc1)-c1cnc(N)c(n1)C(=O)N2
inactive: MDA-MB-231 breast 67.6% | SF-268 CNS 28.3% | SF-295 CNS 36.1% | UACC-257 melanoma 41.6%
active: DU-145 prostate 7.84% | K-562 leukemia -39.5% | MALME-3M melanoma -85.3% | RXF 393 renal -0.929% | SF-539 CNS -50.7% | M14 melanoma 2.41%

CC(C)CN1CC(C(=O)Nc2ccc3c(c2)-c2ccccc2C3)CC1=O (stereo not given)
inactive: DU-145 prostate 80% [50 µM] | K-562 leukemia 64.7% [50 µM] | MALME-3M melanoma 58.7% [50 µM] | MDA-MB-231 breast 55.9% [50 µM] | RXF 393 renal 79.7% [50 µM] | SF-268 CNS 60.8% [50 µM] | SF-295 CNS 76.1% [50 µM] | SF-539 CNS 72% [50 µM] | UACC-257 melanoma 39.9% [50 µM] | M14 melanoma 77.4% [50 µM]

Cc1ccc(C)c(-n2c(-c3ccc(Br)cc3)csc2=NC(=O)c2ccccc2F)c1
inactive: DU-145 prostate 102% | K-562 leukemia 23.9% | MALME-3M melanoma 73.9% | MDA-MB-231 breast 84.1% | RXF 393 renal 81.8% | SF-268 CNS 99.6% | SF-295 CNS 73% | SF-539 CNS 89% | UACC-257 melanoma 57% | M14 melanoma 81.3%

CN1CCCc2cc(/C=C3/SC(=S)N(CCc4ccc(O)cc4)C3=O)ccc21
inactive: DU-145 prostate 85.9% | K-562 leukemia 27.6% | MALME-3M melanoma 96.6% | MDA-MB-231 breast 81.8% | RXF 393 renal 94.6% | SF-268 CNS 76.3% | SF-295 CNS 99.7% | SF-539 CNS 84.8% | UACC-257 melanoma 93.2% | M14 melanoma 78.6%

CCCCC(=O)Nc1ncc(Cc2ccccc2Cl)s1
inactive: DU-145 prostate 67.2% | K-562 leukemia 24.8% | MALME-3M melanoma 52.1% | MDA-MB-231 breast 53.3% | RXF 393 renal 31.3% | SF-268 CNS 69.6% | SF-295 CNS 45.7% | SF-539 CNS 39.2% | UACC-257 melanoma 55.3% | M14 melanoma 21.8%

O=C1CCC(C(=O)NN(c2ccccc2)c2ccccc2)N1 (stereo not given)
inactive: DU-145 prostate 101% | K-562 leukemia 12.2% | MALME-3M melanoma 104% | MDA-MB-231 breast 110% | RXF 393 renal 118% | SF-268 CNS 83.2% | SF-295 CNS 99% | SF-539 CNS 94.6% | UACC-257 melanoma 102% | M14 melanoma 12%

CCOC(=O)N1CCN(S(=O)(=O)c2oc(-c3ccc(Cl)cc3)nc2C#N)CC1
inactive: DU-145 prostate 103% | MALME-3M melanoma 79.8% | MDA-MB-231 breast 93.4% | RXF 393 renal 83.8% | SF-268 CNS 109% | SF-295 CNS 102% | SF-539 CNS 89% | UACC-257 melanoma 84.1% | M14 melanoma 75.4%
active: K-562 leukemia 9.23%

CC[C@H](C)[C@H](NC(=O)[C@H](CCCNC(=N)N)NC(=O)[C@H](Cc1c[nH]c2ccccc12)NC(=O)[C@@H](NC(=O)[C@H](CCCCN)NC(=O)[C@H](CCCCN)NC(=O)[C@@H](NC(=O)[C@@H](NC(=O)[C@@H](NC(=O)[C@H](CCCCN)NC(=O)[C@H](Cc1ccccc1)NC(=O)[C@H](CCCCN)NC(=O)[C@H](CCCCN)NC(=O)[C@H](Cc1ccccc1)NC(=O)[C@@H](NC(=O)[C@@H](N)CCCCN)[C@@H](C)CC)[C@@H](C)O)[C@@H](C)CC)[C@@H](C)CC)C(C)C)C(=O)N[C@@H](Cc1ccccc1)C(=O)NCC(=O)N[C@@H](CCCNC(=N)N)C(=O)N[C@@H](Cc1ccccc1)C(N)=O
active: DU-145 prostate -64.4% | K-562 leukemia 4.14% | MALME-3M melanoma -64.4% | MDA-MB-231 breast -70.6% | RXF 393 renal -2.96% | SF-268 CNS -23.2% | SF-295 CNS -34.1% | SF-539 CNS -69.8% | M14 melanoma -18.4%
inactive: UACC-257 melanoma 47.3%

Cn1cccc1/C=C1\C(=O)Nc2ccccc21
inactive: DU-145 prostate 110% | K-562 leukemia 98.9% | MALME-3M melanoma 94.8% | MDA-MB-231 breast 67.4% | RXF 393 renal 103% | SF-268 CNS 92.3% | SF-295 CNS 100% | SF-539 CNS 99.5% | UACC-257 melanoma 98% | M14 melanoma 96.6%

CCCCN1C(=O)/C(=c2\sc3n(c2=O)NC2C(N=3)N(CC)C(=O)N2CC)c2ccccc21 (stereo not given)
active: RXF 393 renal -0.314%
inactive: DU-145 prostate 20.6% | K-562 leukemia 14.6% | MALME-3M melanoma 57.6% | MDA-MB-231 breast 34.6% | SF-268 CNS 48.6% | SF-295 CNS 69.7% | SF-539 CNS 13.5% | UACC-257 melanoma 31% | M14 melanoma 25.3%
